Experimental data taken from PubChem BioAssay (NCATS).
Where “and” joins values, the source holds several entries; their conditions need not be identical. Identical values can stand only once. Records with an inconclusive call do not appear. Calls of active or inactive are those of the source. Calls come from the whole dose curve; as a rule, active = well fitted curve in the direction sought with a large enough effect; inconclusive = small, poorly fitted or top-dose-only effect, or another doubt; inactive = no such curve, though single readings can be large; an effect the other way counts as inactive or inconclusive.

What was measured:
[1] = Viability qHTS for spleen associated tyrosine kinase inhibitor (SYKi) drug resistant MV4-11 cells (AID 1963824); note: nearly all actives have a fitted effect of over 35% in size; note: potency is the fitted concentration of half-maximal effect
Summary of the method: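 SYK inhibitor-resistant MV4-11 AML cells, 500 per well, added to predispensed compounds and incubated 72 hr at 37 C, 5% CO2. Viability measured by CellTiter-Glo luminescence after 10 min at room temperature.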

[2] = Quantitative highthroughput screen to assess conditional lethalithy of NOMO1 cells grown in RPMI1640 with dialyzed fetal bovine serum (RPMI+ds) (AID 1963877); note: nearly all actives have a fitted effect of over 30% in size; note: potency is the fitted concentration of half-maximal effect;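 for Viability: series mostly up to about 46 µM; 100% = DMSO control wells and 0% = empty wells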
Summary of the method: (§1)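 Each medium arm—HPLM with 10% dialyzed FBS, or RPMI1640 with 5 mM glucose and 10% untreated or dialyzed FBS—was screened against an 11-point, 3-fold compound titration for 48 h at 37 °C, with CellTiter-Glo luminescence as endpoint.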

[3] = Quantitative highthroughput screen to assess conditional lethalithy of P12 Ichikawa cells grown in RPMI1640 with dialyzed fetal bovine serum (RPMI+ds) (AID 1963880); details: Potency: P12-Ichikawa viability; note: nearly all actives have a fitted effect of over 35% in size; note: potency is the fitted concentration of half-maximal effect;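 for Viability: 100% = DMSO wells and 0% = empty wells on each plate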
Summary of the method: as §1

[4] = Quantitative highthroughput screen to assess conditional lethalithy of P12 Ichikawa cells grown in RPMI1640 with untreated serum (RPMI+s) (AID 1963881); details: Potency: viability; note: nearly all actives have a fitted effect of over 35% in size; note: potency is the fitted concentration of half-maximal effect;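 for Viability: series mostly up to about 46 µM; 100% = DMSO wells and 0% = empty wells without cells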
Summary of the method: as §1

[5] = Cellular viability qHTS for adrenocortical cancer (ACC) cell line SW-13 (AID 1963989); details: SW-13 ACC cells viability, CellTiter-Glo, 48 h; activity (max response): active compounds read low;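 note: cells grown in serum-free medium with ITS supplement; % is set by controls: 0 for no effect and ±100 for the full control effect; nearly all actives have a fitted effect of over 65% in size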
Summary of the method: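 Luminescent ATP read-out (CellTiter-Glo, 20 min at room temperature) measured metabolically competent SW-13 cells after 48 h compound treatment. Final concentrations spanned up to 46 uM; bortezomib served as positive control.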

[6] = Cellular viability qHTS for adrenocortical cancer (ACC) cell line NCI-H295R (AID 1963990);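 note: 0% = DMSO only wells and -100% = full killing with cytotoxic reference compound; nearly all actives have a fitted effect of over 60% in size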
Summary of the method: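 IC50 and maximal efficacy derive from four-parameter logistic modelling of titration curves, with reads scaled between DMSO-only wells (0%) and doxorubicin hydrochloride (100% inhibition). Compounds spanned up to 46 uM over 48 h.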

[7] = Quantitative highthroughput screen to assess conditional lethalithy of NOMO1 cells grown in RPMI1640 with untreated serum (RPMI+s) (AID 1963876);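 note: 100% = DMSO wells and 0% = empty wells without cells; nearly all actives have a fitted effect of over 35% in size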
Summary of the method: as §1

[8] = Quantitative highthroughput screen to assess conditional lethalithy of SEM cells grown in Human Plasma-Like Medium with dialyzed fetal bovine serum (HPLM+ds) (AID 1963882); note: nearly all actives have a fitted effect of over 35% in size; note: potency is the fitted concentration of half-maximal effect; for Viability: series mostly up to about 46 µM
Summary of the method: as §1

[9] = Quantitative highthroughput screen to assess conditional lethalithy of SEM cells grown in RPMI1640 with unreated serum (RPMI+s) (AID 1963883); note: nearly all actives have a fitted effect of over 35% in size; note: potency is the fitted concentration of half-maximal effect;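 for Viability: 100% = DMSO wells and 0% = empty wells without cells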
Summary of the method: as §1

[10] = Quantitative highthroughput screen to assess conditional lethalithy of NOMO1 cells grown in Human Plasma-Like Medium with dialyzed fetal bovine serum (HPLM+ds) (AID 1963878); note: nearly all actives have a fitted effect of over 35% in size; note: potency is the fitted concentration of half-maximal effect;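 for Viability: 100% = DMSO wells and 0% = empty wells on each plate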
Summary of the method: as §1

[11] = Quantitative highthroughput screen to assess conditional lethalithy of P12 Ichikawa cells grown in Human Plasma-Like Medium with dialyzed fetal bovine serum (HPLM+ds) (AID 1963879); details: Potency: viability
Summary of the method: as §1

[12] = Quantitative highthroughput screen to assess conditional lethalithy of SEM cells grown in RPMI1640 with dialyzed fetal bovine serum (RPMI+ds) (AID 1963884); note: nearly all actives have a fitted effect of over 35% in size; note: potency is the fitted concentration of half-maximal effect;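 for Viability: series mostly up to about 46 µM; 100% = DMSO control wells and 0% = empty wells without cells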
Summary of the method: as §1

Nc1cccc2c1C(=O)N(C1CCC(=O)NC1=O)C2=O (stereo not given)
active: Potency [3] 14.8 µM | Potency [4] 16.6 µM
inactive: Potency [1] | Potency [2] | activity (max response) [5] 11.8% | Potency [6]

CN(C(=O)c1ccc(F)cc1C(F)(F)F)C1CCN(c2nnc(-c3ccnn3C)c3ccccc23)CC1
active: Potency [1] 18.4 µM
inactive: Potency [7] | Potency [8] | Potency [9] | activity (max response) [5] -13.3% | Potency [6]

CCCCC(C)(C)[C@H](O)C=C[C@H]1[C@H](O)CC(=O)[C@H]1CC=CCCCC(=O)O
active: Potency [1] 0.148 µM | Potency [10] 20.9 µM | Potency [3] 23.5 µM | Potency [4] 26.4 µM | Potency [8] 20.9 µM
inactive: Potency [6]

CC(C)OC(=O)OCOP(=O)(CO[C@H](C)Cn1cnc2c(N)ncnc21)OCOC(=O)OC(C)C
inactive: Potency [11] | Potency [3] | Potency [6]
active: Potency [1] 9.44 µM | Potency [2] 23.5 µM

O=C(CCc1ccc(O)cc1)c1c(O)cc(O)cc1O
inactive: Potency [1] | Potency [2] | Potency [11] | Potency [3] | Potency [4] | Potency [8] | Potency [9] | activity (max response) [5] -4.39% | Potency [6]

CCOC(=O)[C@@]1(CCCCCCOc2ccc(Cl)cc2)CO1
active: Potency [1] 20.9 µM | Potency [9] 11.7 µM
inactive: Potency [10]

CN(C)C(=O)[C@H](O)[C@H](Cc1ccccc1)NC(=O)c1cc2cc(Cl)ccc2[nH]1
inactive: Potency [7]
active: Potency [1] 20.9 µM | Potency [8] 2.09 µM | Potency [9] 2.64 µM | Potency [12] 2.35 µM

CN(C)C(=O)c1ccc(S(=O)(=O)c2ccc(NC(=O)[C@@](C)(O)C(F)(F)F)c(Cl)c2)cc1
inactive: Potency [6]
active: Potency [1] 9.2 µM and 3.72 µM | Potency [10] 10.5 µM | Potency [4] 14.8 µM | Potency [9] 11.8 µM

O=C(O)COCCN1CCN(C(c2ccccc2)c2ccc(Cl)cc2)CC1 (stereo not given)
inactive: Potency [1] | Potency [2] | Potency [10] | Potency [11] | Potency [3] | Potency [4] | Potency [9] | Potency [12] | activity (max response) [5] 9.41% | Potency [6]

COc1ccccc1OCC(O)COC(N)=O (stereo not given)
inactive: Potency [1] | Potency [2] | Potency [4] | Potency [9] | Potency [12] | activity (max response) [5] -1.45% | Potency [6]

CC(=O)OC1C(C)OC(Oc2c(-c3ccc(O)cc3)oc3cc(O)cc(O)c3c2=O)C(O)C1OC(C)=O (stereo not given)
active: Potency [1] 20.9 µM
inactive: Potency [2] | Potency [10] | Potency [11] | Potency [3] | Potency [4] | Potency [8] | Potency [6]
